From PubChem BioAssay (EPA / NIEHS)
Results filed as inconclusive are left out. Activity calls are given as the source filed them. The calls were made as follows, unless noted: active = hit-call score of the fitted dose curve at least 0.9, where 1 is the maximum; inactive = score below 0.9.

Tests used:
[1] = ATG_TAL_CIS: Attagene CIS-FACTORIAL HepG2 Assay for human TAL Basal Promoter (AID 2282966); details: HepG2 Attagene cis-factorial TAL promoter reporter; actives raise or lower the signal;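 also: background control endpoint measuring basal TAL promoter reporter mRNA not a specific factor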
In short: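 Readout: reporter mRNA, fluorescence by CE. System: HepG2, transient multi-reporter transfection, endogenous TF activity. Exposure: 24 h. Analysis: bidirectional, DMSO-normalized; background control.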

[2] = ATG_TGFb_CIS: Attagene CIS-FACTORIAL HepG2 Assay for human Transforming Growth Factor (TGF) (AID 2282967); details: HepG2 Attagene CIS TGFb reporter, mRNA transcription; actives raise or lower the signal
In short: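 After a 24-hour incubation with compound, transfected HepG2 cells were lysed for RNA; reporter cDNA was amplified, fluorescently end-labeled and separated by CE. DMSO served as baseline for bidirectional fits.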

[3] = ATG_VDRE_CIS: Attagene CIS-FACTORIAL HepG2 Assay for human Vitamin D Receptor Element (VDRE) (AID 2282968); details: HepG2 VDRE cis-reporter transcription, actives raise or lower the signal
In short: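 Transiently transfected HepG2 cells carrying cis-regulated reporter transcription units were exposed for 24 h. Reporter mRNA was measured by RT-PCR with fluorescent labelling and capillary electrophoresis, and fitted in both directions against DMSO.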

[4] = biological target: Estrogen receptor (Homo sapiens) (UniProt P03372); assay: ATG_ERa_TRANS: Attagene TRANS-FACTORIAL HepG2 Assay for human Estrogen Receptor alpha (ERa) (AID 2282970; active = hit-call score of the fitted dose curve at least 0.9, where 1 is the maximum); details: HepG2 Attagene TRANS ERa GAL4 reporter, mRNA
In short: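 Transactivation via ERa-Gal4 chimera in HepG2; 24 hour incubation; reporter mRNA detected by fluorescence RT-PCR and capillary electrophoresis.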

[5] = biological target: X-box-binding protein 1 (Homo sapiens) (UniProt P17861); assay: ATG_Xbp1_CIS: Attagene CIS-FACTORIAL HepG2 Assay for human X-box Binding Protein 1 (XBP1) (AID 2282972); details: HepG2 XBP1 cis-element reporter, Attagene multiplex; actives raise or lower the signal
In short: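 HepG2 cells transiently transfected with cis-regulated multiple reporter transcription units; endogenous transcription factor activity measured 24 hours after chemical dosing. Reporter mRNA quantified by RT-PCR, 6-FAM primer extension, HpaI digestion and capillary electrophoresis; bidirectional fitting versus DMSO.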

[6] = ATG_M_19_TRANS: Attagene TRANS-FACTORIAL HepG2 Assay for M19 Transcription Factor (Internal Marker) (AID 2282974; active = hit-call score of the fitted dose curve at least 0.9, where 1 is the maximum); details: HepG2 Attagene TRANS-FACTORIAL M19 internal marker reporter
In short: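 Cells: human HepG2, transiently transfected with multiplexed reporter transcription units. Exposure: 24 h. Detection: RT-PCR of reporter mRNA with capillary electrophoresis. Analysis: gain-of-signal vs DMSO.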

[7] = ATG_GAL4_TRANS: Attagene TRANS-FACTORIAL HepG2 Assay for GAL4 (Internal Marker) (AID 2282976; active = hit-call score of the fitted dose curve at least 0.9, where 1 is the maximum); details: HepG2 Attagene TRANS GAL4 internal marker reporter
In short: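 Fluorescence from capillary electrophoresis of labelled RT-PCR products quantifies reporter mRNA induction after 24 h dosing of HepG2 cells carrying transfected GAL4-UAS reporter transcription units. Vehicle DMSO serves as baseline.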

[8] = biological target: Steroid hormone receptor ERR1 (Homo sapiens) (UniProt P11474); assay: ATG_ERRa_TRANS: Attagene TRANS-FACTORIAL HepG2 Assay for human Estrogen-Related Receptor alpha (ERRa) (AID 2282971; active = hit-call score of the fitted dose curve at least 0.9, where 1 is the maximum); details: HepG2 Attagene TRANS reporter, ERRa transactivation
In short: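 HepG2 cells were transiently transfected with multiple GAL4-UAS reporter units, then dosed with compound for 24 h. Total RNA was reverse-transcribed, reporter cDNA PCR-amplified and fluorescently labelled, and fragments resolved by capillary electrophoresis; induction was compared with DMSO.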

[9] = biological target: Estrogen-related receptor gamma (Homo sapiens) (UniProt P62508); assay: ATG_ERRg_TRANS: Attagene TRANS-FACTORIAL HepG2 Assay for human Estrogen-Related Receptor gamma (ERRg) (AID 2282977; active = hit-call score of the fitted dose curve at least 0.9, where 1 is the maximum;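 also: hits increase reporter signal over DMSO so potencies reflect activators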); details: HepG2 Attagene TRANS reporter, ERRg transactivation
In short: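 Transfect HepG2 with multiple GAL4-UAS reporter transcription units; dose chemicals 24 h; isolate RNA, reverse-transcribe with oligo(dT), PCR-amplify, label with 6-FAM, digest with HpaI; size fragments by capillary electrophoresis. DMSO serves as negative control.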

Measured: AC50

Steroid hormone receptor ERR1 (Homo sapiens), sequence (P11474 whole entry, looked up, the tested form may be a part): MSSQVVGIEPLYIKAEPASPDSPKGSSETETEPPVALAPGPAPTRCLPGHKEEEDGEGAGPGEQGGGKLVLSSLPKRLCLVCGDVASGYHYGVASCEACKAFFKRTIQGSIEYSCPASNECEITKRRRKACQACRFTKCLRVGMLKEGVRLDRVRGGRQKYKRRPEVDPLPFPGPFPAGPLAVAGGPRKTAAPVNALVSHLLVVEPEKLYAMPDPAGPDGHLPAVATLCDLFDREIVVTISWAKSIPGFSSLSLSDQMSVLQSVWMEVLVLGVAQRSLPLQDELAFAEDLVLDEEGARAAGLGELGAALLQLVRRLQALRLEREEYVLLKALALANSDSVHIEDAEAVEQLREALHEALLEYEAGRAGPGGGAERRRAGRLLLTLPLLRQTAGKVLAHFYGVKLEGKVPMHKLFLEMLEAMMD
Estrogen receptor (Homo sapiens), sequence (P03372 whole entry, looked up, the tested form may be a part): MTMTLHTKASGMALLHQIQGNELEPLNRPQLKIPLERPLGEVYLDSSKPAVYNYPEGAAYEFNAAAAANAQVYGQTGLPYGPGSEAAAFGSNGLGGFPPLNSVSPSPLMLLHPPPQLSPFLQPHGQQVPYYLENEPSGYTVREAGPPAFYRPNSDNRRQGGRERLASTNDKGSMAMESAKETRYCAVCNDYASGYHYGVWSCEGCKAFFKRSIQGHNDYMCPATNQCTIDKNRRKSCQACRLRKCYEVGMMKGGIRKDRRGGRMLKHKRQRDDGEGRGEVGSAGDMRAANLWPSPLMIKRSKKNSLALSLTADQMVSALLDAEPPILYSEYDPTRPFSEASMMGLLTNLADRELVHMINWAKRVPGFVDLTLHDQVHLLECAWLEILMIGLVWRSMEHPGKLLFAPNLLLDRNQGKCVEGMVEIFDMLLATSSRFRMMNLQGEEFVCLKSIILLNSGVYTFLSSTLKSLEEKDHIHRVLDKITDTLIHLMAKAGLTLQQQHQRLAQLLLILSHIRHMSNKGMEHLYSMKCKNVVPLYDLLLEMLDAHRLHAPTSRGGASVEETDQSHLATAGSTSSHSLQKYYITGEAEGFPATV
X-box-binding protein 1 (Homo sapiens), sequence (P17861 whole entry, looked up): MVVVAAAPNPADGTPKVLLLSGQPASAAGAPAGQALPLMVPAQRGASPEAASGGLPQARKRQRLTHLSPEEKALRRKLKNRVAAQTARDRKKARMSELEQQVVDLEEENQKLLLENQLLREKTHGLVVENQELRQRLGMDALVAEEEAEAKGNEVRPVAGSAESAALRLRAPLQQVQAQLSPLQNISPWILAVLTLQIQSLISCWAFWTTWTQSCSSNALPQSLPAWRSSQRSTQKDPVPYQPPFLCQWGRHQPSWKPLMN
Estrogen-related receptor gamma (Homo sapiens), sequence (P62508 whole entry, looked up, the tested form may be a part): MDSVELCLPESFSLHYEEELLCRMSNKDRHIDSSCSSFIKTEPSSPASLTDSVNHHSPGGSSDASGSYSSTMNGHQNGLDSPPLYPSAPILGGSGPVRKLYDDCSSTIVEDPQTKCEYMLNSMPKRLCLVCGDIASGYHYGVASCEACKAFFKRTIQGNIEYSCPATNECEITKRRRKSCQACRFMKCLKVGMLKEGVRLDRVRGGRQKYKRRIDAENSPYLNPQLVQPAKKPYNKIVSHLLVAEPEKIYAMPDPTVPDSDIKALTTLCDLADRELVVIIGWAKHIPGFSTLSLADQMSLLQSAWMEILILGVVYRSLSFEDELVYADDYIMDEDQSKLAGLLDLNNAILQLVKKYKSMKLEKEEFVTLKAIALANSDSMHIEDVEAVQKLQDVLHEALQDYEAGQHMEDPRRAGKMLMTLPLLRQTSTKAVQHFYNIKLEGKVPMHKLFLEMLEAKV

Cc1ccc2oc(=O)ccc2c1
not listed: [8] | [9]
inactive: all other assays above

CCO[Si](C)(OCC)OCC
inactive: [1] | [2] | [3] | [4] | [5]

C=CC(C)(CCC=C(C)C)OC(=O)C(C)C (configuration not stated)
inactive: [1] | [2] | [3] | [5] | [6]
active: [4] 38 µM

CC(C)c1ccc2c(c1)CC[C@H]1[C@](C)(CN)CCC[C@]21C
inactive: [1] | [2] | [4]
active: [3] 5.66 µM | [5] 5.24 µM

CC(C)(c1cc(Br)c(OCCO)c(Br)c1)c1cc(Br)c(OCCO)c(Br)c1
active: [1] 27 µM | [3] 1.22 µM | [5] 30.1 µM
inactive: [2] | [4]

Cc1cc(C)c(C)cc1C
not listed: [7] | [8] | [9]
inactive: all other assays above

CCCCOCCOC(=O)COc1nc(Cl)c(Cl)cc1Cl
not listed: [7] | [8] | [9]
inactive: all other assays above

COC(=O)c1c(C)cc(O)c(C)c1O
active: [4] 38.7 µM
not listed: [8] | [9]
inactive: all other assays above

CC1=Nc2ccc3ccccc3c2C1(C)C
active: [3] 2.97 µM | [4] 17.1 µM
inactive: all other assays above

C=CC=CC=CCCCCC
not listed: [6] | [7] | [9]
inactive: all other assays above

CCCNC(=O)NS(=O)(=O)c1ccc(Cl)cc1
not listed: [8] | [9]
inactive: all other assays above

CCC(=O)Oc1ccc(/C(CC)=C(\CC)c2ccc(OC(=O)CC)cc2)cc1
active: [3] 4.32 µM | [4] 0.54 µM | [5] 27.5 µM
inactive: [1] | [2]

C=C[C@](C)(O)CC[C@@H]1[C@@]2(C)CCCC(C)(C)[C@@H]2CC[C@@]1(C)O
inactive: [1] | [2] | [3] | [4] | [5]

CC(C)c1ccc(C#N)cc1
not listed: [9]
inactive: all other assays above

CCOC(=O)c1ccccc1C(=C1C=C(Br)C(=O)C(Br)=C1)c1cc(Br)c(O)c(Br)c1
active: [3] 25.9 µM | [5] 34.4 µM
inactive: [1] | [2] | [4]
